From publication PMC5540273 (PLoS ONE, 2017)

What was measured:
Settings in all cases: concentration: 1 μM, replicates: in singlicate; n = 1
KIT-autoinhibited = test system: KIT-autoinhibited
KIT = test system: KIT
LATS1 = test system: LATS1
LATS2 = test system: LATS2
LCK = test system: LCK
LIMK1 = test system: LIMK1
LIMK2 = test system: LIMK2
LKB1 = test system: T1, LKB1
T1 construct: gene STK11

LOK = test system: T2, LOK
T2 construct: gene STK10

LRRK2 = test system: LRRK2
LTK = test system: LTK
LYN = test system: LYN
LZK = test system: T3, LZK
T3 construct: gene MAP3K13

MAK = test system: MAK
MAP3K15 = test system: MAP3K15
MAP3K1 = test system: MAP3K1
MAP3K2 = test system: MAP3K2
MAP3K3 = test system: MAP3K3
MAP3K4 = test system: MAP3K4
MAP4K2 = test system: MAP4K2
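Note: KINOMEscan kinase panel screen.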

SMILES	%Inh (KIT-autoinhibited)	%Inh (KIT)	%Inh (LATS1)	%Inh (LATS2)	%Inh (LCK)	%Inh (LIMK1)	%Inh (LIMK2)	%Inh (LKB1)	%Inh (LOK)	%Inh (LRRK2)	%Inh (LTK)	%Inh (LYN)	%Inh (LZK)	%Inh (MAK)	%Inh (MAP3K15)	%Inh (MAP3K1)	%Inh (MAP3K2)	%Inh (MAP3K3)	%Inh (MAP3K4)	%Inh (MAP4K2)
Fc1ccc(-c2ncn(CCCN3CCOCC3)c2-c2ccccn2)cc1 [SB-211742]	0%	0%	10%	0%	28%	0%	0%	33%	8%	0%	11%	0%	0%	0%	0%	0%	0%	0%	18%	0%
CCc1ccnc(/C=C/c2n[nH]c3cc(Sc4ccccc4C(=O)NC)ccc23)c1	96.9%	100%	9%	0%	5%	0%	0%	0%	23%	23%	6%	23%	17%	20%	0%	12%	17%	6%	4%	9%
O=C(NCCNc1ccnc(Nc2ccc(F)cc2)n1)c1cc2ccccc2s1 [GSK1379874]	0%	0%	0%	0%	12%	0%	25%	1%	0%	0%	0%	0%	0%	23%	0%	0%	0%	0%	0%	0%
Cn1ccc2ncnc(Oc3ccc(NC(=O)Nc4ccncc4)c(Cl)c3)c21	0%	74%	0%	0%	0%	0%	0%	13%	14%	0%	0%	0%	0%	10%	0%	0%	0%	0%	0%	0%
NCC(NC(=O)c1cc(-c2cn[nH]c2)c(-c2ccnc3[nH]ccc23)s1)c1ccccc1.O=C(O)C(F)(F)F.O=C(O)C(F)(F)F (stereo not drawn) [GSK1325775]	0%	26%	59%	91.1%	4%	0%	28%	57%	0%	3%	0%	0%	0%	16%	21%	12%	8%	0%	20%	84%
Cc1c(Cn2c(C)nn3c(=O)cc(N4CCOC(C)C4)nc23)cccc1C(F)(F)F (stereo not drawn) [GSK2344444]	4%	1%	0%	0%	20%	0%	11%	0%	0%	25%	0%	0%	0%	15%	10%	16%	9%	0%	0%	0%
Cc1cccc(-c2nc(-c3ccc(S(C)(=O)=O)cc3)sc2-c2ccncc2)c1	7%	18%	36%	50%	23%	0%	1%	0%	0%	2%	0%	14%	8%	17%	9%	12%	10%	9%	0%	0%
CCc1nc(-c2cccc(C)c2)c(-c2ccnc(NCc3ccccc3)c2)s1	0%	26%	21%	0%	0%	0%	0%	0%	19%	3%	0%	8%	0%	26%	3%	0%	0%	0%	0%	3%
O=c1cc(N2CCOCC2)nc2n(Cc3cccc(F)c3)ccn12 [GSK2297430]	0%	10%	0%	0%	23%	9%	5%	0%	0%	31%	68%	0%	0%	21%	0%	17%	0%	0%	10%	0%
Cc1cccc(-c2nc(Nc3ccc4ncsc4c3)c3ccccc3n2)n1 [GW867588]	12%	0%	2%	0%	9%	4%	0%	23%	27%	60%	7%	0%	7%	0%	0%	0%	8%	6%	0%	0%
Cc1nnc(-c2ccc3occ(-c4ccc(C(C)O)cc4)c3c2)o1 (stereo not drawn)	0%	11%	15%	12%	2%	29%	0%	7%	4%	4%	0%	18%	0%	0%	0%	10%	3%	19%	9%	20%
c1ccc(-c2cc(-c3c[nH]nc3-c3ccccn3)ccn2)cc1 [GW576604]	0%	9%	0%	0%	0%	0%	0%	17%	0%	0%	19%	0%	10%	0%	0%	0%	0%	0%	0%	0%
